{"source": "PubChem BioAssay (Tox21)", "note": "“And” between values parts separate entries of the source, which are not always exact repeats. Equal values may be shown once. More than one record can exist for a structure, and the calls need not agree. The source made the active and inactive calls. Unless noted, calls follow the shape of the full dose curve. % is scaled to controls: 0 for no effect and ±100 for the full control effect."}
{"test_system": "thyroid hormone receptor (rat, GH3 cells)", "assay": "qHTS assay to identify small molecule agonists of the thyroid receptor (TR) signaling pathway (AID 743066)", "details": "GH3.TRE-Luc cells, TR agonist luciferase, 24 h; series mostly up to 83.9 µM; activation: at the top concentration"}
{"smiles": "CCOP(=S)(OCC)Oc1nc(Cl)c(Cl)cc1Cl", "Potency": "inactive"}
{"smiles": "COP(=S)(OC)Oc1cc(Cl)c(I)cc1Cl", "activation": "-4.94% (inactive)"}
{"smiles": "COP(=S)(Oc1cc(Cl)c(Br)cc1Cl)c1ccccc1", "note": "(stereo not drawn)", "activation": "-8.95% (inactive)"}
{"smiles": "CCCN(CCC)c1c([N+](=O)[O-])cc(S(C)(=O)=O)cc1[N+](=O)[O-]", "activation": "1.42% (inactive)"}
{"target": "Estrogen receptor (Homo sapiens) (UniProt P03372)", "sequence (P03372 whole entry, looked up)": "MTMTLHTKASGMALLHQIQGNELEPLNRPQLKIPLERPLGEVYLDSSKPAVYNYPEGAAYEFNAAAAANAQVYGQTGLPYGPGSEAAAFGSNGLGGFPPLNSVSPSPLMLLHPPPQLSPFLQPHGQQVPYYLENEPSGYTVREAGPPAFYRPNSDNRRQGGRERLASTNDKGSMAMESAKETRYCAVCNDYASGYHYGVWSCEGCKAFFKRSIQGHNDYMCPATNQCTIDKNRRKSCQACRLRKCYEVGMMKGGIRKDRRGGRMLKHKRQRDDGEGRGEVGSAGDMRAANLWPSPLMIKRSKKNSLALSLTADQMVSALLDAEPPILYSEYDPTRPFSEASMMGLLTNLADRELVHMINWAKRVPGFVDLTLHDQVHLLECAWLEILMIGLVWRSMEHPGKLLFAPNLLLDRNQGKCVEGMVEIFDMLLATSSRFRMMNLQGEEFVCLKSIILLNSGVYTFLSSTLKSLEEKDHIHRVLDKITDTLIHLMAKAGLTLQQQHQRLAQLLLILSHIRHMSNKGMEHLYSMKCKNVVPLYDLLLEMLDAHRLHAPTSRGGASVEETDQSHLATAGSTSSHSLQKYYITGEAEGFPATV", "assay": "qHTS assay to identify small molecule antagonists of the estrogen receptor alpha (ER-alpha) signaling pathway (AID 743069; active = well fitted curve in the direction sought with a large enough effect in the signal ratio in the repeat runs, not every such curve was filed as active; inconclusive = weak or mixed curves, or effect the other way; inactive = no such curve, though single readings can be large or run the other way; the % refers to the signal ratio; also: potency is read from the fitted curve at half-maximal effect)", "details": "HEK293 ER-alpha-UAS-bla, beta-lactamase ratio, antagonist mode; series mostly up to 69.4 µM; activity, negative = inhibition: at the top concentration", "method_in_brief": "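HEK293 cells stably carrying an ER-alpha-UAS-bla beta-lactamase reporter were pre-cultured overnight in 2% charcoal-stripped FBS medium. Test compounds in DMSO were added together with 17beta-estradiol for 18 hr at 37C. Read-out was fluorescence after 2 hr with LiveBLAzer B/G FRET substrate at room temperature.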"}
{"smiles": "Cc1cc(=O)[nH]o1", "activity, negative = inhibition": "14.5% [at 79.1 µM] (inactive)"}
{"smiles": "C=CC(C)=O", "activity, negative = inhibition": "-2.36% (inactive)"}
{"smiles": "CCOP(=O)(OCC)O/C(=C/Cl)c1ccc(Cl)cc1Cl", "Potency": "21.9 µM [inconclusive] (active)"}
{"smiles": "BrCCCCBr", "activity, negative = inhibition": "5.59% (inactive)"}
{"smiles": "CCOP(=S)(Oc1ccc([N+](=O)[O-])cc1)c1ccccc1", "note": "(stereo not drawn)", "activity, negative = inhibition": "13.7% (inactive)"}
{"smiles": "Cl/C=C\\C[N+]12CN3CN(CN(C3)C1)C2", "activity, negative = inhibition": "4.63% (inactive)"}
{"smiles": "O=C(CBr)OCc1ccccc1", "activity, negative = inhibition": "20.4% (inactive)"}
{"smiles": "COP(=O)(OC)O/C(=C/Cl)c1cc(Cl)c(Cl)cc1Cl", "Potency": "16.4 µM [inconclusive] (active)"}
{"smiles": "O=C(O)C(F)(F)C(F)(F)C(F)(F)C(F)(F)C(F)(F)C(F)(F)C(F)(F)C(F)(F)C(F)(F)F", "Potency": "15.5 µM [inhibitor] (active)"}
{"smiles": "C(=NC1CCCCC1)=NC1CCCCC1", "Potency": "inactive and 3.89 µM [inconclusive] (active)"}
{"smiles": "COc1nn(CSP(=S)(OC)OC)c(=O)s1", "activity, negative = inhibition": "-26.9% (inactive)"}
{"smiles": "NC(=O)C(Cl)(Cl)Cl", "activity, negative = inhibition": "6.04% [at 79.1 µM] (inactive)"}
{"test_system": "not listed separately", "assay": "qHTS assay to identify small molecule antagonists of the estrogen receptor alpha (ER-alpha) signaling pathway - cell viability counter screen (AID 743074); also: nearly all actives have a fitted effect of over 45% in size", "details": "ERalpha-bla HEK293 viability, CellTiter-Glo luminescence, 18 h; series mostly up to 69.4 µM; activity, negative = cytotoxicity: at the top concentration"}
{"smiles": "CC1(C)CCC(Cc2ccc(Cl)cc2)C1(O)Cn1cncn1", "note": "(stereo not drawn)", "activity, negative = cytotoxicity": "-15.6% (inactive)"}
{"smiles": "CCOP(=O)(OCC)SCCSCC", "activity, negative = cytotoxicity": "12.6% (inactive)"}
{"smiles": "CCCCCCCCCCOC(=O)c1ccccc1C(=O)OCCCCCCCCCC", "activity, negative = cytotoxicity": "-8.45% (inactive)"}
{"smiles": "CCC(COC(=O)c1cc(OC)c(OC)c(OC)c1)(c1ccccc1)N(C)C", "note": "(stereo not drawn)", "activity, negative = cytotoxicity": "-25.3% (inactive)"}
{"smiles": "Cc1cc(=O)[nH]o1", "activity, negative = cytotoxicity": "11.8% [at 79.1 µM] (inactive)"}
{"smiles": "C=CC(C)=O", "activity, negative = cytotoxicity": "16.1% (inactive)"}
{"smiles": "Clc1cc(C(Cl)(Cl)Cl)cnc1Cl", "activity, negative = cytotoxicity": "19.6% (inactive)"}
{"smiles": "CCOP(=O)(OCC)O/C(=C/Cl)c1ccc(Cl)cc1Cl", "Potency": "inactive"}
{"smiles": "BrCCCCBr", "activity, negative = cytotoxicity": "4% (inactive)"}
{"smiles": "S=C=NCc1ccccc1", "activity, negative = cytotoxicity": "-7.35% [at 79.1 µM] (inactive)"}
{"smiles": "C=CC(=O)OC(C)(C)C", "activity, negative = cytotoxicity": "14.2% (inactive)"}
{"smiles": "CC(O)(CS(=O)(=O)c1ccc(F)cc1)C(=O)Nc1ccc(C#N)c(C(F)(F)F)c1", "note": "(stereo not drawn)", "Potency": "inactive"}
{"smiles": "COc1c(C(C)(C)C)cc([N+](=O)[O-])c(C)c1[N+](=O)[O-]", "activity, negative = cytotoxicity": "28.7% (inactive)"}
{"smiles": "Clc1ccc(C2(Cn3cncn3)CC(Br)CO2)c(Cl)c1", "note": "(stereo not drawn)", "activity, negative = cytotoxicity": "-16% (inactive)"}
{"smiles": "O=C(NCc1cccnc1)Nc1ccc([N+](=O)[O-])cc1", "activity, negative = cytotoxicity": "-5.65% (inactive)"}
{"smiles": "CCn1cc[n+](C)c1", "Potency": "inactive"}
{"smiles": "CCOP(=S)(Oc1ccc([N+](=O)[O-])cc1)c1ccccc1", "note": "(stereo not drawn)", "activity, negative = cytotoxicity": "-4.6% (inactive)"}
{"smiles": "Cl/C=C\\C[N+]12CN3CN(CN(C3)C1)C2", "activity, negative = cytotoxicity": "18.5% (inactive)"}
{"smiles": "Cc1c(F)c(F)c(COC(=O)C2C(/C=C(\\Cl)C(F)(F)F)C2(C)C)c(F)c1F", "note": "(stereo not drawn)", "activity, negative = cytotoxicity": "1.29% (inactive)"}
{"smiles": "O=C(CBr)OCc1ccccc1", "activity, negative = cytotoxicity": "24.8% (inactive)"}
{"smiles": "O=C(OC1CCCCC1)c1ccccc1C(=O)OC1CCCCC1", "activity, negative = cytotoxicity": "-21% [at 79.1 µM] (inactive)"}
{"smiles": "ClCCCCBr", "activity, negative = cytotoxicity": "12% [at 79.1 µM] (inactive)"}
{"smiles": "CCOP(=S)(OCC)Oc1cc(Cl)c(Br)cc1Cl", "activity, negative = cytotoxicity": "13.7% (inactive)"}
{"smiles": "O=C(O)C(F)(F)C(F)(F)C(F)(F)C(F)(F)C(F)(F)C(F)(F)C(F)(F)C(F)(F)C(F)(F)F", "activity, negative = cytotoxicity": "5.75% (inactive)"}
{"smiles": "O=C(O)CC(Cl)C(=O)O", "note": "(stereo not drawn)", "activity, negative = cytotoxicity": "-6.92% [at 79.1 µM] (inactive)"}
{"smiles": "C(=NC1CCCCC1)=NC1CCCCC1", "Potency": "inactive"}
{"smiles": "CCOP(=S)(OCC)Oc1nc(Cl)c(Cl)cc1Cl", "activity, negative = cytotoxicity": "-12.5% (inactive)"}
{"smiles": "NC(=O)C(Cl)(Cl)Cl", "activity, negative = cytotoxicity": "17% [at 79.1 µM] (inactive)"}
{"smiles": "COP(=S)(OC)Oc1cc(Cl)c(I)cc1Cl", "activity, negative = cytotoxicity": "-25.5% (inactive)"}
{"smiles": "COP(=S)(Oc1cc(Cl)c(Br)cc1Cl)c1ccccc1", "note": "(stereo not drawn)", "activity, negative = cytotoxicity": "-13.7% (inactive)"}
{"smiles": "CCCN(CCC)c1c([N+](=O)[O-])cc(S(C)(=O)=O)cc1[N+](=O)[O-]", "activity, negative = cytotoxicity": "-4.49% (inactive)"}
{"target": "Estrogen receptor (Homo sapiens) (UniProt P03372)", "assay": "qHTS assay to identify small molecule agonists of the estrogen receptor alpha (ER-alpha) signaling pathway (AID 743075); also: potency is read from the fitted curve at half-maximal effect", "details": "HEK293 ER-alpha-UAS-bla, beta-lactamase FRET ratio, 18 h; series mostly up to 70.1 µM; activation: at the top concentration"}
{"smiles": "CC1(C)CCC(Cc2ccc(Cl)cc2)C1(O)Cn1cncn1", "note": "(stereo not drawn)", "activation": "18% (inactive)"}
{"smiles": "CCOP(=O)(OCC)SCCSCC", "activation": "3.77% (inactive)"}
{"smiles": "CCCCCCCCCCOC(=O)c1ccccc1C(=O)OCCCCCCCCCC", "activation": "-0.974% (inactive)"}
{"smiles": "Cc1cc(=O)[nH]o1", "activation": "-0.223% [at 79.1 µM] (inactive)"}
{"smiles": "C=CC(C)=O", "activation": "-1.42% (inactive)"}
{"smiles": "O=C1C(=O)c2cccc3cccc1c23", "activation": "8.25% (inactive)"}
{"smiles": "Clc1cc(C(Cl)(Cl)Cl)cnc1Cl", "activation": "-1.94% (inactive)"}
{"smiles": "CCOP(=O)(OCC)O/C(=C/Cl)c1ccc(Cl)cc1Cl", "Potency": "inactive"}
{"smiles": "BrCCCCBr", "activation": "-1.9% (inactive)"}
{"smiles": "CC(O)(CS(=O)(=O)c1ccc(F)cc1)C(=O)Nc1ccc(C#N)c(C(F)(F)F)c1", "note": "(stereo not drawn)", "Potency": "inactive"}
{"smiles": "COc1c(C(C)(C)C)cc([N+](=O)[O-])c(C)c1[N+](=O)[O-]", "Potency": "48.6 µM [activator] (active)"}
{"smiles": "Clc1ccc(C2(Cn3cncn3)CC(Br)CO2)c(Cl)c1", "note": "(stereo not drawn)", "activation": "9.36% (inactive)"}
{"smiles": "O=C(NCc1cccnc1)Nc1ccc([N+](=O)[O-])cc1", "activation": "-3.04% (inactive)"}
{"smiles": "CCOP(=S)(Oc1ccc([N+](=O)[O-])cc1)c1ccccc1", "note": "(stereo not drawn)", "activation": "5.51% (inactive)"}
{"smiles": "Cl/C=C\\C[N+]12CN3CN(CN(C3)C1)C2", "activation": "-0.566% (inactive)"}
{"smiles": "Cc1c(F)c(F)c(COC(=O)C2C(/C=C(\\Cl)C(F)(F)F)C2(C)C)c(F)c1F", "note": "(stereo not drawn)", "activation": "-0.738% (inactive)"}
{"smiles": "O=C(OC1CCCCC1)c1ccccc1C(=O)OC1CCCCC1", "activation": "-0.782% [at 79.1 µM] (inactive)"}
{"smiles": "N#Cc1ccc(Cl)cc1", "activation": "1.57% (inactive)"}
{"smiles": "CCOP(=S)(OCC)Oc1cc(Cl)c(Br)cc1Cl", "activation": "0.982% (inactive)"}
{"smiles": "O=C(O)C(F)(F)C(F)(F)C(F)(F)C(F)(F)C(F)(F)C(F)(F)C(F)(F)C(F)(F)C(F)(F)F", "activation": "-1.34% (inactive)"}
{"smiles": "C(=NC1CCCCC1)=NC1CCCCC1", "Potency": "inactive"}
{"smiles": "COc1nn(CSP(=S)(OC)OC)c(=O)s1", "activation": "14.9% (inactive)"}
{"smiles": "CCOP(=S)(OCC)Oc1nc(Cl)c(Cl)cc1Cl", "activation": "-3.92% (inactive)"}
{"smiles": "NC(=O)C(Cl)(Cl)Cl", "activation": "6.55% [at 79.1 µM] (inactive)"}
{"smiles": "COP(=S)(Oc1cc(Cl)c(Br)cc1Cl)c1ccccc1", "note": "(stereo not drawn)", "activation": "7.76% (inactive)"}
{"smiles": "CCCN(CCC)c1c([N+](=O)[O-])cc(S(C)(=O)=O)cc1[N+](=O)[O-]", "activation": "-1.57% (inactive)"}
